The source of these data is PubChem BioAssay (NCATS).

Unmarked numbers belong to inactive results. Rule as the data show it: active = potency below about 10 µM; inactive = the rest.
Potency is read from the fitted curve at half-maximal effect.

Chain of Lysosomal acid glucosylceramidase (Homo sapiens) (P04062 whole entry, looked up): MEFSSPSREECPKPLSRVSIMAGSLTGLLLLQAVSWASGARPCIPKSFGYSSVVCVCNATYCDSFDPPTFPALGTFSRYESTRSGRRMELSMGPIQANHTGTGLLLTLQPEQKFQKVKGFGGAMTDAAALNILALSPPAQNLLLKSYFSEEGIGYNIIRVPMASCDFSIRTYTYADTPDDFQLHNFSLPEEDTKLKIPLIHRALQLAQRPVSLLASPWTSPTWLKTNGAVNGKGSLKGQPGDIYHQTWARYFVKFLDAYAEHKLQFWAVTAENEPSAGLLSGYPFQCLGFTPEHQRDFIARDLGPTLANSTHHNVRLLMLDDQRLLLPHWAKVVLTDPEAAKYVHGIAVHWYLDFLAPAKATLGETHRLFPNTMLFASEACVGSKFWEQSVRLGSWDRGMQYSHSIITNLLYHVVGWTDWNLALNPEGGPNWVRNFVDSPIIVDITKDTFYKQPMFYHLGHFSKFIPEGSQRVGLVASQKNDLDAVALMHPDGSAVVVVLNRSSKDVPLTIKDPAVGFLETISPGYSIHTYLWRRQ

The test has as its target Lysosomal acid glucosylceramidase (Homo sapiens) (UniProt P04062). Nature of the test: Glucocerebrosidase-p2 (AID 348). The settings on record: purified GBA, blue fluorogenic substrate, 40 min. An excerpt:
Beta-glucocerebrosidase catalyzes the hydrolysis of beta-glucocerebroside to glucose and ceramide. The inherited deficiency of beta-glucocerebrosidase results in Gaucher disease, which is characterized by a wide variety of symptoms including hepatosplenomegaly, anemia, thrombocytopenia, bony lesions and bone marrow infiltration with characteristic storage cells, known as Gaucher cells. There are also forms of the disorder affecting the central nervous system. Patients with the same genotypes can manifest with diverse clinical presentations and it is believed that improper folding and trafficking of beta-glucocerbrosidase may contribute to the phenotypes observed.
Low molecular weight molecules, acting as chaperones, may potentially restore trafficking of misfolded beta-glucocerebrosidase from the endoplasmic reticulum to the lysosomes, thereby enhancing functional lysosomal beta-glucocerebrosidase activity.
Using normal beta-glucocerebrosidase, an assay was developed to screen for small molecule inhibitors that could potentially act as molecular chaperones on the mutant forms [developed with NIH investigator Dr. Ellen Sidransky#s laboratory]. Two pro-fluorescent substrates were chosen for two screens against a small molecule library. One beta-glucocerebrosidase assay used Resorufin beta-D-Glucopyranoside (Marker Gene Technology Inc.), generating a red fluorescent product. The second assay used […] fluorescent product. The Km for the Resorufin beta-D-Glucopyranoside and Fluorescein di-beta-D-Glucopyranoside were determined to be 71.2 uM and 855 uM, respectively. The IC50 values of Conduritol B Epoxide, a known glucocerebrosidase inhibitor, were determined to be 87.5 uM and 117 uM, respectively. The use of two difference pro-fluorescent substrates in the screens helped to eliminate false positives. All compounds were screened in a titration series resulting in AC50s (e.g., IC50s or EC50s). Data normalization and AC50 calculations were accomplished using GeneData software.
NCGC Assay Protocol Summary
Both enzyme and substrate were diluted in buffer composed of 50mM citric acid/KH2PO4, 10mM sodium taurocholate and 0.01% tween-20 at pH 5.9. The final concentration of the enzyme was 0.2 nM in both assays. The compound library was titrated in 7 to 15 concentrations for the primary screens with a final concentration ranging from 0.6 nM to 50 uM. This particular assay protocol is for the "blue" substrate, and it was performed in 1536-well plate format as follows:
Blue fluorescence substrate assay:
1 uL substrate (final concentration of 80 uM)
Incubate at room temperature (RT) for 40 minutes
3 uL stop solution (1 M NaOH and 1 M glycine in water)
Read the plate in Viewlux plate reader (Ex=365(10) and Em=440(10)).
Take `COc1cc2c(cc1OC)[C@@]13CCN4C=C5CCO[C@H]6CC(=O)N2[C@@H]1[C@@H]6[C@H]5C[C@H]43`: the Potency was over 11.4 µM. On to `CCCOC(=O)[C@@H]1[C@@H](C(=O)O)[C@H]2CC[C@@H]1O2`, for which the Potency is over 11.4 µM. With `N=C(N)SCc1ccc(Cl)c2ccccc12` (tested in a mixture with another compound), the Potency was over 11.4 µM.

Turning to `CN(C)CCC(C#N)(c1ccccc1)c1ccccc1`, the Potency is over 11.4 µM. Turning to `O[C@H](CN1CC1)[C@@H](O)CN1CC1`, the Potency was over 11.4 µM. With `CCC1(CCSC(=N)N)C(=O)NC(=O)NC1=O`, the Potency is over 11.4 µM. Take `Nc1c(C(=O)Nc2ccc([As](=O)(O)O)cc2)cnc2nnnn12`: the Potency is over 11.4 µM. Turning to `[N-]=[N+]=CC(=O)CC[C@H](N)C(=O)O`, the Potency was over 11.4 µM. `C[C@@H](O)CN(CCN(C[C@@H](C)O)C[C@@H](C)O)C[C@@H](C)O.O=[N+]([O-])O.[Cu]`: the Potency is over 11.4 µM. As for `COc1cc2ccccc2c2cc([N+](=O)[O-])oc12`, the Potency was over 11.4 µM. Take `O=C(C[C@H](c1ccccc1)c1c(O)c2ccccc2oc1=O)c1ccccc1`: the Potency was over 11.4 µM. As for `Cc1ccc(O)cc1` (tested in a mixture with another compound), the Potency is over 11.4 µM. The result for `NCCc1ccc(S(=O)(=O)O)cc1[N+](=O)[O-]` reads over 11.4 µM. For the compound `c1ccc(CCN2CCCCCC2)nc1`, the Potency was over 11.4 µM.

In the case of `O=[As](O)(O)c1ccc2nc3cc([As](=O)(O)O)ccc3nc2c1`, the Potency was over 11.4 µM. With `O=S(=O)(NCCO)c1cc[c]([Sb](=[O])([OH])[OH])cc1`, the Potency was over 11.4 µM. Take `C[C@@]12CC[C@H](O)C[C@@H]1CC[C@@H]1[C@@H]2CC[C@@]2(C)[C@@H](C3=CC(=O)OC3)[C@H](O)C[C@]12O`: the Potency is over 11.4 µM.

As for `NC[C@@H](O)CSP(=O)(O)O`, the Potency is over 11.4 µM.

`C[C@]12CC[C@@H]3[C@H](CCC4=CC(=O)CC[C@]43C)[C@]1(O)CC[C@@]2(O)C(=O)CO`: the Potency was over 11.4 µM. The result for `O=C(O)/C=C\c1ccc[c]([Sb](=[O])([OH])[OH])c1` reads over 11.4 µM; that for `COC(=O)c1c(C)ccc2c(O)c3c(cc12)C(=O)c1c2c(cc(O)c1C3=O)[C@@]1(C)O[C@@](C)(O2)[C@@H](O)[C@H](N(C)C)[C@H]1O`, over 11.4 µM. Turning to `O=C(N1CCOCC1)C1(c2ccccc2)CCNCC1`, the Potency is over 11.4 µM. With `O=C(O)C(Oc1nc(=S)[nH]c(=S)[nH]1)(c1ccc(Cl)cc1)c1ccc(Cl)cc1`, the Potency was over 11.4 µM.

On to `O=C(O)CSCC(=O)O`, for which the Potency is over 11.4 µM. On to `CN[C@H]1[C@H](C)O[C@@H](O[C@@H]2C/C=C(/C)C/C(C)=C\C=C/CC[C@@H](C)CNC(=O)/C=C\C=C/[C@H]2C)C[C@@H]1O`, for which the Potency is over 11.4 µM. For `CCOC(=O)[C@@H]1[C@@H]2c3ccccc3-c3ccccc3[C@H]2C[C@H]1O`, the Potency was over 11.4 µM. The result for `c1ccc2c(c1)Sc1ccccc1N2C[C@H]1CN2CCC1CC2` reads over 11.4 µM. On to `C[N+]1(C)C2CC[C@H]1CC(OC(=O)[C@@H](CO)c1ccccc1)C2` (stereo not given in full), for which the Potency is over 11.4 µM. With `C[C@H](CC(C#N)(c1ccccc1)c1ccccc1)N1CCCCC1`, the Potency was over 11.4 µM.

As for `O=C(Nc1ccc([As](=O)(O)O)cc1)Nc1cccc(Cl)c1Cl`, the Potency was over 11.4 µM.

As to `c1cncc(CNCCN2CCNCC2)c1`, the Potency was over 11.4 µM. The result for `O=C(O)C(O)(c1ccc(-c2ccccc2)cc1)c1ccc(-c2ccccc2)cc1` reads over 11.4 µM. On to `O=C(O)C(C(=O)O)P(=S)(S)c1ccccc1` (stereo not given), for which the Potency was over 11.4 µM.

Turning to `CN(C)CCCNc1c2c(nc3ccc(Cl)cc13)CCCC2`, the Potency is over 11.4 µM.

As to `Cc1ccc(NC(=[OH+])c2cc3ccccc3cc2O)c(C)c1.Cc1ccc(NC(=[OH+])c2cc3ccccc3cc2O)c(C)c1.[Ni]`, the Potency was over 11.4 µM. The result for `CCSCC[C@H](N)C(=O)O` reads over 11.4 µM; that for `O=C(O)C[O][Sb][O]CC(=O)O`, over 11.4 µM. The result for `CC[C@]1(OC(=O)CN)C(=O)OCc2c1cc1n(c2=O)Cc2cc3ccccc3nc2-1` reads over 11.4 µM; that for `CC(C)CCC1(CCN)C(=O)NC(=O)NC1=O`, over 11.4 µM.

Consider `CN(C)[C@@H]1C(=O)C(C(N)=O)=C(O)[C@]2(O)C(=O)C3=C(O)c4c(O)cccc4[C@](C)(O)[C@H]3C[C@@H]12`, for which the Potency is over 11.4 µM.
